In PubChem BioAssay one finds inhibition, nuclei count and z-score data, which are given here for 40 compounds.

The source made the active and inactive calls.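 How the source made its calls: active means visually confirmed hit in the image check and inhibition above 20%; inconclusive means visually confirmed hit but inhibition not above 20%; inactive means no visual hit in the image check.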

One assay is described as follows: inhibitors of E-selectin induction by TNFa, primary screen, imaging, HUVEC, immunofluorescence, MLSMR starter and 10KST1 sets (AID 487).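 On inhibition: signal is fraction of cell area covered by stained E-selectin grains.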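 On nuclei count: 100% = median nuclei count of all wells on the same plate.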 To be noted: HUVEC TNFalpha-induced E-selectin immunofluorescence imaging, at 2 µM; inhibition: stronger effect = higher value; nuclei count: measured here: cell number, toxicity.
A word on the inhibition: it is the change of the read-out against control, counted positive when it falls. Turning to `Cc1nnc(N2CCOCC2)c2ccccc12`, the inhibition is -63.6% (inactive) and the nuclei count is 148%.

Consider `CCOc1ccc2c(c1)n([O-])c1c([n+]2=O)CCCC1`, for which the inhibition is -31.4% (inactive) and the nuclei count was 84.7%.

As for `C[N+]1(CCNC(=O)/C=N/O)CCCCC1`, the nuclei count was found to be 147% and the inhibition was -76.5% (inactive).

In the case of `Cc1ccc(C(=O)NCCCNCCCNC(=O)c2ccc(C)nc2)cn1`, the nuclei count was 151% and the inhibition is -153% (inactive).

Consider `CCCCCOc1ccccc1C(=O)NCCCC(=O)O`, for which the inhibition is -57.4% (inactive) and the nuclei count amounted to 116%.

Regarding `CCN(CC)c1nc(C)c2c(c1C#N)CC(C)(C)OC2`, the nuclei count was 118% and the inhibition was -142% (inactive).

Turning to `Cn1ncc(N=Cc2ccccc2O)c1C(=O)N1CCOCC1`, the nuclei count worked out at 172% and the inhibition is -60.6% (inactive).

`CN1CCN(c2c3c(c(C#N)c4nc5ccccc5n24)CCCC3)CC1`: the nuclei count is 130% and the inhibition was -60.7% (inactive).

As to `CC(C(=O)NC(=O)NCc1ccccc1)N1C(=O)c2ccccc2C1=O` (stereo not given), the inhibition was -28.7% (inactive) and the nuclei count turned out to be 94.9%.

Take `COC(=O)c1cc(Br)c(=O)n(-c2cc(C)on2)c1`: the nuclei count amounted to 115% and the inhibition was 23.3% (inactive).

Turning to `CCOC(=O)c1[nH]c2ccc(OC)cc2c1NC(=O)CCN1CCCC(C)C1` (stereo not given), the inhibition was 9.9% (inactive) and the nuclei count came to 100%.

As for `COc1cccc(C(=O)c2sc(NC(C)C)nc2N)c1`, the inhibition was 61.3% (inactive) and the nuclei count came to 158%.

As for `CCOc1ccc(-c2nc(C#N)c(N3CCN(CC)CC3)o2)cc1`, the inhibition was -29.1% (inactive) and the nuclei count is 129%.

With `CCC(CC)n1[nH]c(=O)cc1N`, the nuclei count came to 144% and the inhibition was -166% (inactive).

Turning to `CC1(C)Cc2nc(NCCN3CCOCC3)c(C#N)cc2CO1`, the nuclei count was 149% and the inhibition was -133% (inactive).

`COc1ccc2nc(/N=C(\N)NC(=O)C(C)(C)C)nc(C)c2c1`: the nuclei count was determined as 184% and the inhibition is -18.6% (inactive).

Regarding `CC(C)CNc1nc2c(c(=O)n(C)c(=O)n2C)n1Cc1cccc(Br)c1`, the nuclei count was 174% and the inhibition is -160% (inactive).

Take `COc1ccccc1C(=O)Nc1cc(Cl)ccc1O`: the nuclei count was determined as 123% and the inhibition is -76% (inactive).

In the case of `c1ccc(-n2ncc3c(N4CCCC4)ncnc32)cc1`, the nuclei count stood at 188% and the inhibition is 12.6% (inactive).

In the case of `NC(=O)C1CCN(CCC(=O)Nc2ccc(Br)cc2)CC1`, the inhibition is -30.8% (inactive) and the nuclei count turned out to be 163%.

With `CCCCC(=O)c1c(C)cc(C)[nH]c1=O`, the nuclei count is 191% and the inhibition is -99.5% (inactive).

For the compound `C/C(NC(=O)c1cccs1)=C1\C(=O)C[C@@H]2[C@H]1C2(C)C`, the inhibition is -127% (inactive) and the nuclei count worked out at 150%.

Consider `CC1CCN(c2[nH]c(=S)c(C#N)c3c2CCCC3)CC1`, for which the nuclei count turned out to be 140% and the inhibition is -5.3% (inactive).

Consider `CCC(=O)Nc1ccc(-c2nnc(SCC(=O)NCC3CCCO3)n2C)cc1` (stereo not given), for which the inhibition was 10.4% (inactive) and the nuclei count was determined as 160%.

As to `Cc1nnc(N2CCCCC2)c2ccccc12`, the inhibition is 59.4% (inactive) and the nuclei count amounted to 87%.

Regarding `Cc1cccc(-n2ncc3c(NCCN4CCOCC4)ncnc32)c1`, the nuclei count was 156% and the inhibition was 0.1% (inactive).

For `N#CCCN(C(=O)c1ccco1)c1ccccc1`, the inhibition was -91% (inactive) and the nuclei count turned out to be 128%.

Consider `N#Cc1c(N)nc(SCC(=O)NCc2ccc3c(c2)OCO3)c(C#N)c1-c1cccs1`, for which the inhibition was 53.2% (inactive) and the nuclei count is 115%.

With `CCC1CC2(C)NC(=O)c3c(sc4c3CC(C)(C)OC4)N2C1=O` (stereo not given), the inhibition was -48.8% (inactive) and the nuclei count came out at 175%.

As to `C=CCN=C(C)C1=C(O)CCC1=O`, the inhibition was -33.6% (inactive) and the nuclei count turned out to be 116%.

In the case of `Cc1ccc(-n2ncc3c(NCc4cccnc4)ncnc32)c(C)c1`, the nuclei count came to 103% and the inhibition is 33.3% (inactive).

On to `Clc1ccc(COc2ccccn2)c(Cl)c1`, for which the inhibition was -15.4% (inactive) and the nuclei count came to 138%.

In the case of `Cc1cc(=O)oc(C)c1C(=O)Nc1ccc2nsnc2c1`, the inhibition is 3.2% (inactive) and the nuclei count amounted to 164%.

With `O=C(C1CCCCC1)N1CCCn2c1nc1ccccc12`, the nuclei count amounted to 93.7% and the inhibition is 40.4% (inactive).

Regarding `CCc1nc(NCC2CCCO2)c(C#N)c2c1COC(C)(C)C2` (stereo not given), the inhibition was 2% (inactive) and the nuclei count came out at 127%.

In the case of `CCc1nc(N2CCOCC2)c(C#N)c2c1CCCC2`, the nuclei count is 121% and the inhibition is -105% (inactive).

On to `CCc1cc(=O)oc2cc(C)c(CN3CCCC(C)C3)c(O)c12` (stereo not given), for which the inhibition was -2.7% (inactive) and the nuclei count is 109%.

Take `C=CCN=C(NC#N)SCCc1ccccc1`: the inhibition was 49.5% (inactive) and the nuclei count was 161%.

For the compound `CCN(CC)CCN1C(=O)c2ccccc2NC1c1cc(OC)c(OC)c(OC)c1` (stereo not given), the nuclei count was 132% and the inhibition was 57.5% (inactive).

For `COc1ccc(C2C(C#N)=C(N)Oc3cc(C)n(CCN4CCOCC4)c(=O)c32)cc1OC` (stereo not given), the nuclei count amounted to 110% and the inhibition is 0.9% (inactive).

A short description of another assay: DUSP6 inhibitors restoring Erk phosphorylation by chemical complementation, primary imaging in DUSP6-transfected HeLa (AID 609). As to conditions: HeLa MKP-3 transfected, phospho-Erk imaging KS statistic; measured here: cell density z-score; at 10 µM; cells stimulated with TPA for 15 min.
Turning to `Cc1nnc(N2CCOCC2)c2ccccc12`, the z-score is 0.561.

`CCOc1ccc2c(c1)n([O-])c1c([n+]2=O)CCCC1`: the z-score was -0.67.

Take `C[N+]1(CCNC(=O)/C=N/O)CCCCC1`: the z-score was -1.04.

`Cc1ccc(C(=O)NCCCNCCCNC(=O)c2ccc(C)nc2)cn1`: the z-score turned out to be 0.349.

As to `CCCCCOc1ccccc1C(=O)NCCCC(=O)O`, the z-score came to 0.366.

Consider `CCN(CC)c1nc(C)c2c(c1C#N)CC(C)(C)OC2`, for which the z-score is -2.08.

On to `Cn1ncc(N=Cc2ccccc2O)c1C(=O)N1CCOCC1`, for which the z-score was -0.778.

Compound `CN1CCN(c2c3c(c(C#N)c4nc5ccccc5n24)CCCC3)CC1` registered a z-score of 1.3.

For `CC(C(=O)NC(=O)NCc1ccccc1)N1C(=O)c2ccccc2C1=O` (stereo not given), the z-score came to 0.127.

`COC(=O)c1cc(Br)c(=O)n(-c2cc(C)on2)c1`: the z-score is -0.164.

Regarding `CCOC(=O)c1[nH]c2ccc(OC)cc2c1NC(=O)CCN1CCCC(C)C1` (stereo not given), the z-score was -0.422.

For `COc1cccc(C(=O)c2sc(NC(C)C)nc2N)c1`, the z-score was -0.552.

For the compound `CCOc1ccc(-c2nc(C#N)c(N3CCN(CC)CC3)o2)cc1`, the z-score came to 0.554.

Compound `CCC(CC)n1[nH]c(=O)cc1N` had a z-score of 2.

Consider `CC1(C)Cc2nc(NCCN3CCOCC3)c(C#N)cc2CO1`, for which the z-score turned out to be 0.143.

As for `COc1ccc2nc(/N=C(\N)NC(=O)C(C)(C)C)nc(C)c2c1`, the z-score came out at 0.367.

On to `CC(C)CNc1nc2c(c(=O)n(C)c(=O)n2C)n1Cc1cccc(Br)c1`, for which the z-score was found to be 0.789.

Turning to `COc1ccccc1C(=O)Nc1cc(Cl)ccc1O`, the z-score was -1.1.

Take `c1ccc(-n2ncc3c(N4CCCC4)ncnc32)cc1`: the z-score came out at 0.427.

In the case of `NC(=O)C1CCN(CCC(=O)Nc2ccc(Br)cc2)CC1`, the z-score amounted to 0.663.

Consider `CCCCC(=O)c1c(C)cc(C)[nH]c1=O`, for which the z-score was found to be 0.203.

In turn, `C/C(NC(=O)c1cccs1)=C1\C(=O)C[C@@H]2[C@H]1C2(C)C` had a z-score of 0.211.

`CC1CCN(c2[nH]c(=S)c(C#N)c3c2CCCC3)CC1` displayed a z-score of 0.378.

With `CCC(=O)Nc1ccc(-c2nnc(SCC(=O)NCC3CCCO3)n2C)cc1` (stereo not given), the z-score is -0.113.

Regarding `Cc1nnc(N2CCCCC2)c2ccccc12`, the z-score was -2.8.

Consider `Cc1cccc(-n2ncc3c(NCCN4CCOCC4)ncnc32)c1`, for which the z-score was -0.984.

Consider `N#CCCN(C(=O)c1ccco1)c1ccccc1`, for which the z-score came out at 0.6.

The compound `N#Cc1c(N)nc(SCC(=O)NCc2ccc3c(c2)OCO3)c(C#N)c1-c1cccs1` displayed a z-score of 0.98.

`CCC1CC2(C)NC(=O)c3c(sc4c3CC(C)(C)OC4)N2C1=O` (stereo not given) displayed a z-score of 0.444.

Take `C=CCN=C(C)C1=C(O)CCC1=O`: the z-score was -0.646.

Turning to `Cc1ccc(-n2ncc3c(NCc4cccnc4)ncnc32)c(C)c1`, the z-score was -0.852.

`Clc1ccc(COc2ccccn2)c(Cl)c1`: the z-score was determined as 0.311.

In turn, `Cc1cc(=O)oc(C)c1C(=O)Nc1ccc2nsnc2c1` returned a z-score of 0.355.

The compound `O=C(C1CCCCC1)N1CCCn2c1nc1ccccc12` had a z-score of 0.0435.

In the case of `CCc1nc(NCC2CCCO2)c(C#N)c2c1COC(C)(C)C2` (stereo not given), the z-score was -0.137.

The compound `CCc1nc(N2CCOCC2)c(C#N)c2c1CCCC2` came in with a z-score of 0.0216.

`CCc1cc(=O)oc2cc(C)c(CN3CCCC(C)C3)c(O)c12` (stereo not given) returned a z-score of 1.56.

Regarding `C=CCN=C(NC#N)SCCc1ccccc1`, the z-score is -0.943.

Turning to `CCN(CC)CCN1C(=O)c2ccccc2NC1c1cc(OC)c(OC)c(OC)c1` (stereo not given), the z-score came out at 0.00511.

On to `COc1ccc(C2C(C#N)=C(N)Oc3cc(C)n(CCN4CCOCC4)c(=O)c32)cc1OC` (stereo not given), for which the z-score was -1.19.
